Results reported in PubChem BioAssay (NCI).
This is part of a sample that, as a whole, favours compounds with a hit. Of some 83,000 tested, about 20% had one in any assay.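 Note: values are percent growth. 100 is the growth of untreated cells, values between 100 and 0 indicate rising inhibition; between -100 and 0 indicates cell death.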 Activity calls are given as the source filed them. Rule for the calls: active = growth percent below 10; inactive = the rest.

Key:
Test in all cases: NCI-60 one-dose screen, 48 h (100 = growth as untreated, 0 = no growth, -100 = all killed)
Conditions in all cases: 10 µM unless noted
BT-549 breast = test system: BT-549 breast
MDA-MB-435 melanoma = test system: MDA-MB-435 melanoma
SW-620 colon = test system: SW-620 colon
MCF7 breast = test system: MCF7 breast
HCT-116 colon = test system: HCT-116 colon
HCC-2998 colon = test system: HCC-2998 colon
KM12 colon = test system: KM12 colon

Measured: growth

CS(=O)(=O)c1ccc(-c2[nH]c3ccc(F)cc3c2/C=N/NC(N)=S)cc1
inactive: BT-549 breast 39.3% | SW-620 colon 21.3% | MCF7 breast 19.3% | HCC-2998 colon 24.3% | KM12 colon 18.5%
active: MDA-MB-435 melanoma -16.3% | HCT-116 colon 8.16%

Cc1cc(N2CCCCC2)nc(N(CCNc2ccnc3cc(Cl)ccc23)Cc2ccccn2)n1
inactive: BT-549 breast 64.3% | MDA-MB-435 melanoma 68.1% | SW-620 colon 45.7% | MCF7 breast 26.2% | HCT-116 colon 16.2% | HCC-2998 colon 84.6% | KM12 colon 55.2%

COC(=O)c1ccc2oc(NC(=O)c3ccc(N4CCOCC4)c([N+](=O)[O-])c3)nc2c1
inactive: BT-549 breast 95.7% | MDA-MB-435 melanoma 107% | SW-620 colon 100% | MCF7 breast 94.1% | HCT-116 colon 93% | HCC-2998 colon 105% | KM12 colon 102%

C=C1C(=O)O[C@H]2[C@H]1CC/C(Cn1cc(CNCCc3c[nH]c4ccccc34)nn1)=C\CC[C@@]1(C)O[C@@H]21
inactive: BT-549 breast 90.6% | MDA-MB-435 melanoma 97% | SW-620 colon 46.1% | MCF7 breast 90.2% | HCT-116 colon 64.8% | HCC-2998 colon 97.1% | KM12 colon 98%

Oc1ccccc1-c1nc2ccccn2c1NCCN1CCOCC1
inactive: BT-549 breast 99.2% | MDA-MB-435 melanoma 102% | SW-620 colon 94.8% | MCF7 breast 96.7% | HCT-116 colon 93.9% | HCC-2998 colon 101% | KM12 colon 91.2%

C=C1C(=O)O[C@H]2[C@H]1CC/C(Cn1cc(CNCCc3c[nH]c4ccc(Cl)cc34)nn1)=C\CC[C@@]1(C)O[C@@H]21
inactive: BT-549 breast 74.7% | MDA-MB-435 melanoma 68% | MCF7 breast 42.9% | HCT-116 colon 11.2% | HCC-2998 colon 103% | KM12 colon 82.9%
active: SW-620 colon 2.69%

C=C(CNCCc1ccc(O)cc1)[C@@H]1CC[C@]2(COC3CCCCO3)CC[C@]3(C)[C@H](CC[C@@H]4[C@@]5(C)CCC(N)C(C)(C)[C@@H]5CC[C@]43C)[C@@H]12 (some centres undefined)
active: BT-549 breast -70% | MDA-MB-435 melanoma -95% | SW-620 colon -77.4% | MCF7 breast -79.8% | HCT-116 colon -91.3% | HCC-2998 colon -84.7% | KM12 colon -85.7%

Clc1cnc(Nc2ccc(OCCN3CCCC3)cc2)nc1NCc1ccco1
active: SW-620 colon 6.11% | MCF7 breast -0.965% | HCT-116 colon 7.55% | KM12 colon 4.56%
inactive: BT-549 breast 45.7% | MDA-MB-435 melanoma 34.5% | HCC-2998 colon 59.1%

COc1ccc(NC(=O)c2cccc(-c3cc(=O)c4c(O)c(OC)c(OC)cc4o3)c2)cc1
inactive: BT-549 breast 31% | MDA-MB-435 melanoma 105% | SW-620 colon 102% | MCF7 breast 93.3% | HCT-116 colon 70.5% | HCC-2998 colon 101% | KM12 colon 103%

Cc1cc(N(CCCNc2ccnc3cc(Cl)ccc23)Cc2ccccn2)nc(N2CCCC2)n1
inactive: BT-549 breast 91.7% | MDA-MB-435 melanoma 86.7% | SW-620 colon 70.5% | MCF7 breast 56.9% | HCT-116 colon 50.3% | HCC-2998 colon 89.2% | KM12 colon 82.8%

Cc1nc2ccc(C(=O)NCc3cc(C(=O)O)c(C)o3)cc2nc1C
inactive: BT-549 breast 96.1% | MDA-MB-435 melanoma 96.2% | SW-620 colon 99.3% | MCF7 breast 101% | HCT-116 colon 95.5% | HCC-2998 colon 98% | KM12 colon 92.3%

Cc1ccc(S(=O)(=O)Nc2sccc2-c2nc(-c3ccccc3)no2)cc1
inactive: BT-549 breast 92.5% | MDA-MB-435 melanoma 95.6% | SW-620 colon 97% | MCF7 breast 93.1% | HCT-116 colon 85.9% | HCC-2998 colon 97.8% | KM12 colon 90.1%

CCN(CC)N=Nc1nn(C(=O)Nc2ccc(Cc3ccccc3)cc2)c2ccc(Cl)cc12
inactive: BT-549 breast 84.1% | MDA-MB-435 melanoma 43% | SW-620 colon 44.4% | MCF7 breast 40.4% | HCT-116 colon 44% | HCC-2998 colon 43.2% | KM12 colon 56.6%

CCCCCCN(CCCCCC)CC(O)c1cccc2ccc(Cl)cc12 (centres undefined)
inactive: BT-549 breast 99.2% | MDA-MB-435 melanoma 69.9% | SW-620 colon 35.7% | MCF7 breast 56.5% | HCT-116 colon 16.7% | HCC-2998 colon 13.1% | KM12 colon 44.5%

Cc1cc(N(CCCNc2ccnc3cc(Cl)ccc23)Cc2ccccn2)nc(N2CCOCC2)n1
inactive: BT-549 breast 90.5% | MDA-MB-435 melanoma 111% | SW-620 colon 83.5% | MCF7 breast 87% | HCT-116 colon 57.9% | HCC-2998 colon 105% | KM12 colon 103%

C=C(C)[C@@H]1CC[C@]2(CNCCO)CC[C@]3(C)[C@H](CC[C@@H]4[C@@]5(C)CCC(N)[C@@](C)(CO)[C@@H]5CC[C@]43C)[C@@H]12 (some centres undefined)
active: MDA-MB-435 melanoma -75.7% | SW-620 colon -60.2% | MCF7 breast -54.2% | HCT-116 colon -90.2% | HCC-2998 colon -8.22% | KM12 colon -2.9%
inactive: BT-549 breast 68.6%

C=C1c2c(C)nn(-c3ccc(NC(C)=O)cc3)c2N(C)C23CC1C1(C)c4c(C)nn(-c5ccc(NC(C)=O)cc5)c4N(C)C(C)(CC12)C3 (centres undefined)
active: MCF7 breast 9.67%
inactive: BT-549 breast 44% | MDA-MB-435 melanoma 30.6% | SW-620 colon 27.9% | HCT-116 colon 13.4% | HCC-2998 colon 44.7% | KM12 colon 23.6%

C=C1C(=O)O[C@H]2[C@H]1CC/C(COC(=O)/C=C/C(=O)NCc1ccc(Cn3c(=O)sn(-c4ccccc4)c3=O)cc1)=C\CC[C@@]1(C)O[C@@H]21
active: BT-549 breast -3.27% | MDA-MB-435 melanoma -26.6% | SW-620 colon -64.5% | MCF7 breast 5.01% | HCT-116 colon -79.1%
inactive: HCC-2998 colon 54.4% | KM12 colon 49.1%

N#Cc1cccc(-c2nc3ccccn3c2NCCN2CCOCC2)c1
inactive: BT-549 breast 93.3% | MDA-MB-435 melanoma 102% | SW-620 colon 95.5% | MCF7 breast 90.4% | HCT-116 colon 89.9% | HCC-2998 colon 96.1% | KM12 colon 88.6%

Nc1ccc(S(=O)(=O)Nc2ccsc2-c2nc(-c3ccccc3)no2)cc1
active: MDA-MB-435 melanoma 3.96%
inactive: BT-549 breast 59% | SW-620 colon 29.8% | MCF7 breast 55.9% | HCT-116 colon 38.4% | HCC-2998 colon 79.4% | KM12 colon 33.6%

CN1CCN(C(=O)[C@]23CCC(C)(C)C[C@@H]2C2=CC[C@@H]4[C@@]5(C)Cc6c([nH]c7ccccc67)C(C)(C)[C@@H]5CC[C@@]4(C)[C@]2(C)CC3)CC1
inactive: BT-549 breast 97% | MDA-MB-435 melanoma 84.6% | SW-620 colon 96.4% | MCF7 breast 69.9% | HCT-116 colon 70.7% | HCC-2998 colon 99.4% | KM12 colon 76.3%

CS(=O)(=O)c1ccc(-c2nc3cc(Cl)ccc3n2CC(=O)N/N=C/c2ccc(Cl)cc2)cc1
inactive: BT-549 breast 41.8% | MDA-MB-435 melanoma 73.7% | SW-620 colon 75% | MCF7 breast 37.4% | HCT-116 colon 42.1% | HCC-2998 colon 73.5% | KM12 colon 41%

C/C(=N\NC(=O)Cn1c(-c2ccc(S(C)(=O)=O)cc2)nc2cc(Cl)ccc21)c1ccc(Cl)cc1
inactive: BT-549 breast 92.3% | MDA-MB-435 melanoma 79.1% | SW-620 colon 92.2% | MCF7 breast 62% | HCT-116 colon 80.5% | HCC-2998 colon 103% | KM12 colon 76.4%

C[C@H]1[C@H]2C3=CC[C@@H]4[C@@]5(C)C/C(=C/c6ccncc6)C(=O)C(C)(C)[C@@H]5CC[C@@]4(C)[C@]3(C)CC[C@@]2(C(=O)N2CCN(C)CC2)CC[C@@H]1C
inactive: BT-549 breast 89.3% | MDA-MB-435 melanoma 81.9% | SW-620 colon 83.1% | MCF7 breast 58.5% | HCT-116 colon 55.4% | HCC-2998 colon 82.9% | KM12 colon 67.5%

CC(C)(C)Nc1c(-c2c3ccccc3cc3ccccc23)nc2ccccn12
inactive: BT-549 breast 92.1% | MDA-MB-435 melanoma 90.1% | SW-620 colon 67.3% | MCF7 breast 74.2% | HCT-116 colon 46.2% | HCC-2998 colon 86% | KM12 colon 61.4%

CCCc1nc2ccccn2c1Nc1ccc(C(=O)NO)cc1
inactive: BT-549 breast 98.1% | MDA-MB-435 melanoma 90.2% | SW-620 colon 86.3% | MCF7 breast 79.6% | HCT-116 colon 85.4% | HCC-2998 colon 91.4% | KM12 colon 97.1%

Cc1cc(Cl)nc(N(CCCNc2ccnc3cc(Cl)ccc23)Cc2ccccn2)n1
inactive: BT-549 breast 54% | MDA-MB-435 melanoma 52.7% | SW-620 colon 53.3% | MCF7 breast 32.9% | HCT-116 colon 14.9% | HCC-2998 colon 74.2% | KM12 colon 48%

C=CC(=O)Nc1cccc(C)c1Nc1cc(-c2cccnc2Cc2c(C)c(OC)cc(OC)c2C)ncn1
active: BT-549 breast 5.86% | MCF7 breast 8.59%
inactive: MDA-MB-435 melanoma 19.9% | SW-620 colon 24.8% | HCT-116 colon 15.8% | HCC-2998 colon 71.1% | KM12 colon 17.6%

CC(C)n1nc(C#Cc2cccc(O)c2)c2c(N)ncnc21
active: BT-549 breast -65.4% | MDA-MB-435 melanoma -25.8% | SW-620 colon 0.77% | MCF7 breast 0.624% | HCT-116 colon -63.8% | HCC-2998 colon -2.82% | KM12 colon -7.5%

COc1ccc(/C=N/NC(=O)Cn2c(-c3ccc(S(C)(=O)=O)cc3)nc3cc(Cl)ccc32)cc1
active: MDA-MB-435 melanoma -17.8%
inactive: BT-549 breast 43.1% | SW-620 colon 30.5% | MCF7 breast 17.2% | HCT-116 colon 11.8% | HCC-2998 colon 19.4% | KM12 colon 13.3%

COc1ccc(Oc2nc(Nc3ccc(N4CCOCC4)nc3)ncc2NC(=O)c2cc(OC)cc(OC)c2)cc1
inactive: BT-549 breast 80.2% | MDA-MB-435 melanoma 32.7% | SW-620 colon 75.8% | MCF7 breast 63.8% | HCT-116 colon 72.1% | HCC-2998 colon 95.2% | KM12 colon 64%

CCCCOc1ccc(NC(=O)n2nc(N=NN(C)C)c3ccc(Cl)cc32)cc1
inactive: BT-549 breast 98.8% | MDA-MB-435 melanoma 106% | SW-620 colon 106% | MCF7 breast 85.2% | HCT-116 colon 91.3% | HCC-2998 colon 113% | KM12 colon 110%
